In PubChem BioAssay (Tox21):
Records with an inconclusive call do not appear. Active and inactive are the calls of the source. Unless noted, calls follow the shape of the dose curve; as a rule, active = well fitted curve in the direction sought with a large enough effect in the repeat runs; inconclusive = weak or mixed curves; inactive = no such curve, though single readings can be large; an effect the other way counts as inactive or inconclusive.

Legend:
[1] = qHTS assay to identify small molecule agonists of the peroxisome proliferator-activated receptor delta (PPARd) signaling pathway - cell viability counter screen (AID 743211); also: nearly all actives have a fitted effect of over 55% in size
Procedure, shortened: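 Counter screen for cytotoxicity run in parallel with the PPARd reporter screen. Beta-lactamase reporter HEK293H cells exposed to compounds 17 h; ATP-based CellTiter-Glo luminescence quantified viability.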

[2] = target: Peroxisome proliferator-activated receptor delta (Homo sapiens) (UniProt Q03181); experiment: qHTS assay to identify small molecule agonists of the peroxisome proliferator-activated receptor delta (PPARd) signaling pathway (AID 743212; calls by dose curve)
Procedure, shortened: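 Steps: seed PPARd-bla HEK293H cells; incubate 5 h, 37 C, 5% CO2; add compounds in DMSO; incubate, 37 C; add LiveBLAzer B/G FRET substrate; hold 2 h at room temperature; measure fluorescence.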

[3] = qHTS assay to identify small molecule antagonists of the peroxisome proliferator-activated receptor delta (PPARd) signaling pathway - cell viability counter screen (AID 743213); also: nearly all actives have a fitted effect of over 50% in size
Procedure, shortened: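 PPARd-bla HEK293H cells (3000/well) got compound plus 300 nM L165041 agonist for 17 h at 37 C. Viability in the same wells came from CellTiter-Glo luminescence after 30 min at room temperature.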

[4] = target: Peroxisome proliferator-activated receptor delta (Homo sapiens) (UniProt Q03181); experiment: qHTS assay to identify small molecule antagonists of the peroxisome proliferator-activated receptor delta (PPARd) signaling pathway (AID 743215; active = well fitted inhibition curve with a large enough effect in the signal ratio in the repeat runs, not every such curve was filed as active; the % refers to the signal ratio;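 also: cells stimulated with agonist L165041 at 300 nM final during compound exposure; series mostly up to about 62 µM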)
Procedure, shortened: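 HEK293H GeneBLAzer PPARd UAS-bla reporter cells; cpd + L165041 300 nM final, 17 h 37 C; LiveBLAzer B/G FRET substrate 2 h RT; fluorescence intensity read-out. Antagonist mode.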

[5] = target: Bile acid receptor (Homo sapiens) (UniProt Q96RI1); experiment: qHTS assay to identify small molecule antagonists of the farnesoid-X-receptor (FXR) signaling pathway (AID 743217; active = well fitted inhibition curve with a large enough effect in the signal ratio in the repeat runs, not every such curve was filed as active; the % refers to the signal ratio)
Procedure, shortened: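 Read-out: beta-lactamase FRET fluorescence (LiveBLAzer B/G substrate, 2 h, room temperature) in GeneBLAzer FXR-UAS-bla HEK 293T cells. Compounds were co-dosed with 50 uM chenodeoxycholic acid (final) and incubated 16 h at 37 °C.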

[6] = qHTS assay to identify small molecule agonists of the farnesoid-X-receptor (FXR) signaling pathway - cell viability counter screen (AID 743218); also: nearly all actives have a fitted effect of over 45% in size
Procedure, shortened: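 Luminescence from CellTiter-Glo, read after 30 min at RT, reports viability of GeneBLAzer FXR-UAS-bla HEK 293T cells treated 16 h with compounds in the wells used for the beta-lactamase reporter.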

[7] = target: Bile acid receptor (Homo sapiens) (UniProt Q96RI1); experiment: qHTS assay to identify small molecule agonists of the farnesoid-X-receptor (FXR) signaling pathway (AID 743220; active = well fitted activation curve with a large enough effect in the signal ratio in the repeat runs, not every such curve was filed as active; the % refers to the signal ratio)
Procedure, shortened: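 FXR-UAS-bla HEK 293T cells carrying a UAS-driven beta-lactamase reporter were plated for 5 h at 37C/5% CO2, then exposed to DMSO-dissolved Tox21 10K compounds for 16 h at 37C. A LiveBLAzer B/G FRET substrate was loaded for 2 h at room temperature before fluorescence reading.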

[8] = qHTS assay to identify small molecule antagonists of the farnesoid-X-receptor (FXR) signaling pathway - cell viability counter screen (AID 743221; active = well fitted cell-killing curve with a large enough effect in the repeat runs, not every such curve was filed as active; also: nearly all actives have a fitted effect of over 50% in size)
Procedure, shortened: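 Multiplexed counter screen: viability of FXR-bla HEK 293T cells under agonist stimulation by chenodeoxycholic acid (50 uM, final) and test compound for 16 h at 37 C, measured by CellTiter-Glo luminescence in the reporter wells.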

[9] = target: Vitamin D3 receptor (Homo sapiens) (UniProt P11473); experiment: qHTS assay to identify small molecule agonists of the vitamin D receptor (VDR) signaling pathway (AID 743222; calls by dose curve)
Procedure, shortened: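 Beta-lactamase reporter readout (LiveBLAzer B/G FRET, 2 h RT) in VDR-bla cells after 16 h compound treatment at 37C, 5% CO2; cells pre-incubated 4 h before pin transfer of DMSO solutions.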

[10] = target: Vitamin D3 receptor (Homo sapiens) (UniProt P11473); experiment: qHTS assay to identify small molecule antagonists of the vitamin D receptor (VDR) signaling pathway (AID 743223; active = well fitted inhibition curve with a large enough effect in the signal ratio in the repeat runs, not every such curve was filed as active; the % refers to the signal ratio)
Procedure, shortened: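 Cells carrying a VDR-driven beta-lactamase reporter (VDR-bla) were co-treated with compound and 3 nM final 1alpha,25-dihydroxyvitamin D3 for 16 h at 37C; reporter activity was measured as FRET substrate fluorescence after 2 h at room temperature.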

Measured: Potency

Sequence of Peroxisome proliferator-activated receptor delta (Homo sapiens) (Q03181 whole entry, looked up): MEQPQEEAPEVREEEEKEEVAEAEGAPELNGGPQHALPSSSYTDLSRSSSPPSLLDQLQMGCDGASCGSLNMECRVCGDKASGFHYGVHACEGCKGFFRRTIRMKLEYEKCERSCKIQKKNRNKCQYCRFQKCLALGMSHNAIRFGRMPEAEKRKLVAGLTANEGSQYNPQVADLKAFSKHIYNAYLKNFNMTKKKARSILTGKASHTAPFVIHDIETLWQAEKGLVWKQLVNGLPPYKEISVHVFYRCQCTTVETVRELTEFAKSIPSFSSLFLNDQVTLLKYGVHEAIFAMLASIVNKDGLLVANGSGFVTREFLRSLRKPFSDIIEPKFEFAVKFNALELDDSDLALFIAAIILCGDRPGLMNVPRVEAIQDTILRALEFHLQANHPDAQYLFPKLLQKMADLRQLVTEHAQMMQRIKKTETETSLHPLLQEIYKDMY
Sequence of Vitamin D3 receptor (Homo sapiens) (P11473 whole entry, looked up): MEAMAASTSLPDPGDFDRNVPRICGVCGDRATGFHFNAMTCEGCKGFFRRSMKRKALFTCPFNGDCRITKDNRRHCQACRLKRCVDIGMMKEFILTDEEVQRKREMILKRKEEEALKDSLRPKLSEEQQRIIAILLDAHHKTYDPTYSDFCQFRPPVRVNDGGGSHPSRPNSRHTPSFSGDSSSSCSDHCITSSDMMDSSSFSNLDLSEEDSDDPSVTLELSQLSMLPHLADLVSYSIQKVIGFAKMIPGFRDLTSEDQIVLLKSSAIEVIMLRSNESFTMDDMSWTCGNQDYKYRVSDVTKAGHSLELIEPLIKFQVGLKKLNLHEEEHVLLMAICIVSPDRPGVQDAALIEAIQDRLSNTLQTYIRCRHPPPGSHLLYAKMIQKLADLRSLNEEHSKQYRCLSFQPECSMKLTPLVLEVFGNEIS
Sequence of Bile acid receptor (Homo sapiens) (Q96RI1 whole entry, looked up): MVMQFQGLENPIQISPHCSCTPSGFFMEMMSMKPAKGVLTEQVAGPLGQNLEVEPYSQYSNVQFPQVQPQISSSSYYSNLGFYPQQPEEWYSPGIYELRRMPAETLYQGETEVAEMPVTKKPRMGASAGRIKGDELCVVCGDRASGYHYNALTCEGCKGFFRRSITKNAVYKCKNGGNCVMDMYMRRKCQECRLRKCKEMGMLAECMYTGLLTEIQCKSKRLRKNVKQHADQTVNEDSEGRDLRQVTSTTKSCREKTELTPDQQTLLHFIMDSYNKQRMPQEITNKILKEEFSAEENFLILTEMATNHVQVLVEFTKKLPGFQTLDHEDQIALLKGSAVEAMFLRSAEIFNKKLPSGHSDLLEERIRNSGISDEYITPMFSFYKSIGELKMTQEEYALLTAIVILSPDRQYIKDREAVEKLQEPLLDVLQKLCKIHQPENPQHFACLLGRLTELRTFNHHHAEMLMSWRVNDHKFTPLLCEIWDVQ

CC(=O)C(C)=O
inactive: [1] | [2] | [3] | [4] | [5] | [6] | [7] | [8] | [9] | [10]

O=[N+]([O-])c1ccc2ncccc2c1
inactive: [1] | [2] | [3] | [4] | [5] | [7] | [8] | [9] | [10]

CCC(CO)(CO)[N+](=O)[O-]
inactive: [1] | [2] | [3] | [4] | [5] | [6] | [7] | [8] | [9]

CC(CO)(CO)C(=O)O
inactive: [1] | [2] | [3] | [4] | [5] | [6] | [7] | [8] | [9] | [10]

O=C(O)CCCc1c[nH]c2ccccc12
inactive: [1] | [2] | [3] | [4] | [5] | [6] | [7] | [8]

CC(C)C(O)C(C)(C)CO (centres undefined)
inactive: [1] | [2] | [3] | [4] | [5] | [6] | [7] | [8] | [9] | [10]

Cc1ccc(Cl)cc1N
inactive: [1] | [2] | [3] | [4] | [5] | [6] | [7] | [8] | [9] | [10]

CC(C)OC(=O)c1ccccc1C(=O)OC(C)C
inactive: [1] | [2] | [3] | [4] | [5] | [7] | [8] | [9] | [10]

COc1cc(S(=O)(=O)Nc2ccccc2)c(OC)cc1N
inactive: [1] | [2] | [3] | [4] | [5] | [6] | [7] | [8] | [9]

CCN(CC)C(=O)N1CCN(C)CC1
inactive: [1] | [2] | [3] | [4] | [5] | [7] | [8] | [9] | [10]

CCc1ccc(C)cc1
inactive: [1] | [2] | [3] | [4] | [5] | [6] | [7] | [8] | [9] | [10]

C=CC(=O)NC(C)C
inactive: [1] | [2] | [3] | [4] | [5] | [6] | [7] | [8] | [9]

CCC(C)(C)C(=O)O
inactive: [1] | [2] | [3] | [4] | [5] | [6] | [7] | [8] | [9] | [10]

Cc1ccc(N(CCO)CCO)cc1
inactive: [1] | [2] | [3] | [4] | [5] | [6] | [7] | [8] | [9]

C1CCCCC1
inactive: [1] | [2] | [3] | [4] | [5] | [6] | [7] | [8]

CC(C)(C)C(O)/C=C/c1ccc2c(c1)OCO2 (centres undefined)
inactive: [1] | [2] | [3] | [4] | [5] | [6] | [7] | [8] | [9] | [10]

Cc1cccc(C)c1NC(=O)c1cc(S(N)(=O)=O)c(Cl)cc1O
inactive: [1] | [2] | [3] | [4] | [5] | [6] | [7] | [8] | [9] | [10]

CC/C=C\C/C=C\C/C=C\CCCCCCCC(=O)OCC
inactive: [1] | [2] | [3] | [4] | [5] | [6] | [7] | [8] | [9]

CC(O)Cn1cnc2c1c(=O)n(C)c(=O)n2C (centres undefined)
inactive: [1] | [2] | [3] | [4] | [5] | [6] | [7] | [8] | [9]

O=C(O)CNC(=O)c1ccccc1I
inactive: [1] | [2] | [3] | [4] | [5] | [6] | [8] | [9]

CCC(CO)(CO)CO
inactive: [1] | [2] | [3] | [4] | [5] | [6] | [7] | [8]

COC(=O)CC(C(C)=O)C(=O)OC (centres undefined)
inactive: [1] | [2] | [3] | [4] | [5] | [6] | [7] | [8] | [9]

O=C(O)CCS
inactive: [1] | [2] | [3] | [4] | [5] | [6] | [7] | [8] | [9]

Cc1cc([N+](=O)[O-])ccc1N
inactive: [1] | [2] | [3] | [4] | [5] | [6] | [7] | [8] | [9] | [10]

Oc1cccc2[nH]ccc12
inactive: [1] | [2] | [3] | [4] | [5] | [6] | [7] | [8] | [9]

Cc1ccccc1S(N)(=O)=O
inactive: [1] | [2] | [3] | [4] | [5] | [6] | [7] | [8] | [9] | [10]

Cc1oc(=O)oc1COC(=O)[C@@H]1N2C(=O)[C@@H](NC(=O)[C@H](N)c3ccccc3)[C@H]2SC1(C)C
inactive: [1] | [2] | [3] | [4] | [5] | [6] | [7] | [8] | [9]

CCC(=O)OCc1ccc(OC)cc1
inactive: [1] | [2] | [3] | [4] | [5] | [6] | [7] | [8] | [9]

COc1ccc(N)c([N+](=O)[O-])c1
inactive: [1] | [2] | [3] | [4] | [5] | [7] | [8] | [9]

CCOC(=O)C(C)O (centres undefined)
inactive: [1] | [2] | [3] | [4] | [5] | [6] | [7] | [8] | [9]

C=C(C)c1ccccc1
inactive: [1] | [2] | [3] | [4] | [5] | [6] | [7] | [8] | [9] | [10]

CC1=C2[C@@H]([C@H](C)CC[C@H]2/C=C(\C)C(=O)O)[C@H](O)C1
inactive: [1] | [2] | [3] | [4] | [5] | [6] | [7] | [8]

CSCC[C@H](NC(=O)[C@H](Cc1c[nH]c2ccccc12)NC(=O)CCNC(=O)OC(C)(C)C)C(=O)N[C@@H](CC(=O)O)C(=O)N[C@@H](Cc1ccccc1)C(N)=O
inactive: [1] | [2] | [3] | [4] | [5] | [6] | [7] | [8]

Cc1ccc(NC(=O)N(C)C)cc1NC(=O)N(C)C
inactive: [1] | [2] | [3] | [4] | [5] | [6] | [7] | [8] | [9] | [10]

CCCCCCCCCCCCCCCC(=O)OCC
inactive: [1] | [2] | [3] | [4] | [5] | [6] | [7] | [8]

CC(=O)NNC(C)=O
inactive: [1] | [2] | [3] | [4] | [5] | [6] | [7] | [8] | [9]

ClC1=C(Cl)C1(Cl)Cl
inactive: [1] | [2] | [3] | [4] | [5] | [6] | [7] | [8] | [9]

COC(=O)c1sccc1S(N)(=O)=O
inactive: [1] | [2] | [3] | [4] | [5] | [6] | [7] | [8] | [9] | [10]

CCCC(=O)OC(=O)CCC
inactive: [1] | [2] | [3] | [4] | [6] | [8]

COC(CC(C)CCCC(C)(C)O)OC (centres undefined)
inactive: [1] | [2] | [3] | [4] | [6] | [8] | [9]

CCSC(=O)N(CC)CC
inactive: [1] | [2] | [3] | [4] | [6] | [8] | [9] | [10]

O=C1OC(=O)c2c(Br)c(Br)c(Br)c(Br)c21
inactive: [1] | [2] | [3] | [4] | [6] | [8] | [9] | [10]

COC1CCC=CO1 (centres undefined)
inactive: [1] | [2] | [3] | [4] | [6] | [8]

O=C(O)CO
inactive: [1] | [2] | [3] | [4] | [6] | [8] | [9]

O=C(O)CCC(=O)OC[C@@H](NC(=O)C(Cl)Cl)[C@H](O)c1ccc([N+](=O)[O-])cc1
inactive: [1] | [2] | [3] | [4] | [6] | [8]

Cc1cn([C@H]2C[C@H](F)[C@@H](CO)O2)c(=O)[nH]c1=O
inactive: [1] | [2] | [3] | [4] | [6] | [8] | [9] | [10]

C=CC(=O)O
inactive: [1] | [2] | [3] | [4] | [6] | [8] | [9]

Nc1ccc(NC(=O)c2ccc(N)cc2)cc1
inactive: [1] | [2] | [3] | [4] | [6] | [8]

C[C@@H]1C[C@H]2[C@@H]3CCC4=CC(=O)C=C[C@]4(C)[C@@]3(F)[C@@H](O)C[C@]2(C)[C@@]1(O)C(=O)COP(=O)(O)O
inactive: [1] | [2] | [3] | [4] | [6] | [8] | [9] | [10]

COc1ccc(C2C(=O)c3ccccc3C2=O)cc1
inactive: [1] | [2] | [3] | [4] | [6] | [8] | [9]

CC(=O)N[C@@H](Cc1ccc(O)cc1)C(=O)O
inactive: [1] | [2] | [3] | [4] | [6] | [8] | [9]

O=C(NS(=O)(=O)/C=C/c1ccccc1)c1ccc(F)cc1Cl
inactive: [1] | [2] | [3] | [4] | [6] | [8]

Cc1ccc2c(c1[N+](=O)[O-])C(=O)c1ccccc1C2=O
inactive: [1] | [2] | [3] | [4] | [6] | [7] | [8] | [9]

CC1CCC(C(C)CS)CC1S (centres undefined)
inactive: [1] | [2] | [3] | [4] | [6] | [8] | [9]
